This is one part of the list. No count for the full screen is at hand.
Target: furin, P09958
Experiment: furin cleavage Z-score vs untreated control; higher = more cleavage, active = 3.5 or more, inactive = 1 or less, 8 variable residues between constant flanks
How it was run: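 Furin cleavage was scored on 8-mer peptides joined to a cDNA oligonucleotide and bound to magnetic beads at the N-terminus. Digestion with purified furin (1:10 enzyme:substrate, 0.01 ml, 50 mM HEPES pH 7.5, CaCl2, NaCl) lasted 7.5, 15 or 30 min. Freed DNA was tagged with adapters by PCR, sequenced and counted; the cleavage Z-score is the lowess-adjusted log count versus furin-free reactions, scaled by median absolute deviation.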

Sequence of furin, P09958 (P09958 whole entry): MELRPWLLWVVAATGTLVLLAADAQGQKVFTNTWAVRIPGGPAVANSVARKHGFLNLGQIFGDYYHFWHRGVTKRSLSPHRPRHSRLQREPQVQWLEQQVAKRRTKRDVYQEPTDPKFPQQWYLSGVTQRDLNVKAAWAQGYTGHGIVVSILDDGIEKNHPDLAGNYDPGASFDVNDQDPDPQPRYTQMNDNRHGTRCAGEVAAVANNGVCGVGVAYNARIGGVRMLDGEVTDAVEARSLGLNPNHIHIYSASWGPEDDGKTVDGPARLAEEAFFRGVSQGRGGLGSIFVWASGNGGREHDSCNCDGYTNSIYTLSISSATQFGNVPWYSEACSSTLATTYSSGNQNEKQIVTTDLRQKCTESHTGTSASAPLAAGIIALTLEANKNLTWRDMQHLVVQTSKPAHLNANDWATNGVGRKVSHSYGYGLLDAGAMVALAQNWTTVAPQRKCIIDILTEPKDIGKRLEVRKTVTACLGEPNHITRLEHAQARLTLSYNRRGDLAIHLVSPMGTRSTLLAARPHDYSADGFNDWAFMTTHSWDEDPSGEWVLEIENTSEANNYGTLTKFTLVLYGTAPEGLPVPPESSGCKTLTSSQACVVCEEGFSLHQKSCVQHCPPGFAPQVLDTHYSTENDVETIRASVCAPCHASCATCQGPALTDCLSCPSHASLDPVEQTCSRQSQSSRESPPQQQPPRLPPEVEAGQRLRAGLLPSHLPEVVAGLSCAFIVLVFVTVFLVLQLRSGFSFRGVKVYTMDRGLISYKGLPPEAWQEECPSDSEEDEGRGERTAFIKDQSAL

Sequence	furin cleavage Z-score (7.5 min)	furin cleavage Z-score (15 min)	furin cleavage Z-score (30 min)
CARGSLLSPRAGNASASA [HC735]	0.168 (inactive)	-0.587 (inactive)	-0.591 (inactive)
CAGSATLCSAAGNASASA [HC294]	-0.289 (inactive)	-0.124 (inactive)	-0.454 (inactive)
CARNKRTCSEAGNASASA [FS-2161]	4.64 (active)	4.66 (active)	4.26 (active)
CADNTTTSSEAGNASASA [HC1342]	-1.15 (inactive)	0.112 (inactive)	-0.634 (inactive)
CARNKRTCSAAGNASASA [FS-2160]	2.24	3.57 (active)	2.82
CAEVPCHRHSAGNASASA [HC2395]	0.115 (inactive)	0.712 (inactive)	1.03
CAECHSTDATAGNASASA [HC819]	-0.594 (inactive)	-1.11 (inactive)	0.253 (inactive)
CALFAGVDAEAGNASASA [HC349]	-0.796 (inactive)	-0.738 (inactive)	-0.0117 (inactive)
CALGDREKRDAGNASASA [FS-548]	4.49 (active)	4.22 (active)	4.54 (active)
CAASAVLKRDAGNASASA [FS-751]	0.168 (inactive)	-1.94 (inactive)	1.16
CAFSAREKRDAGNASASA [FS-587]	10.7 (active)	11.3 (active)	9.1 (active)
CAASGREGRDAGNASASA [FS-402]	-0.371 (inactive)	-0.657 (inactive)	-0.187 (inactive)
CAIKDRNKRDAGNASASA [FS-251]	11.9 (active)	10.9 (active)	8.42 (active)
CAEVVTSTWYAGNASASA [HC2249]	-1.56 (inactive)	-0.21 (inactive)	-0.098 (inactive)
CALKKRSYFGAGNASASA [FS-2870]	0.606 (inactive)	0.802 (inactive)	1.4
CAEVVNSTWVAGNASASA [HC138]	0.467 (inactive)	-0.699 (inactive)	1.06
CAPPSREKKVAGNASASA [FS-1051]	-1.64 (inactive)	-0.193 (inactive)	0.495 (inactive)
CALLSRKKREAGNASASA [FS-271]	8.61 (active)	6.86 (active)	6.5 (active)
CADVNRLKREAGNASASA [FS-648]	14.4 (active)	13.9 (active)	11.5 (active)
CAPPSRARRRAGNASASA [FS-73]	5.98 (active)	6.69 (active)	6.77 (active)
CAGAGRARRRAGNASASA [FS-995]	-0.00606 (inactive)	2.14	1.07
CALLSRKRRRAGNASASA [FS-1539]	11.7 (active)	12.2 (active)	9.16 (active)
CALLSRPLRGAGNASASA [FS-1229]	-0.34 (inactive)	-0.208 (inactive)	-1.05 (inactive)
CAWLEVVTSTAGNASASA [HC2268]	0.509 (inactive)	1.8	1.63

Sequence	furin cleavage Z-score (7.5 min)	furin cleavage Z-score (15 min)	furin cleavage Z-score (30 min)
CALLSRRPRDAGNASASA [FS-611]	10.2 (active)	10.5 (active)	8.78 (active)
CALLSCLTVPAGNASASA [HC251]	-1.14 (inactive)	0.458 (inactive)	-0.633 (inactive)
CALLSPRGSRAGNASASA [HC209]	0.623 (inactive)	-0.229 (inactive)	0.325 (inactive)
CALLSRVRREAGNASASA [FS-1540]	7.59 (active)	6.32 (active)	5.92 (active)
CALLFLLLADAGNASASA [HC521]	-0.353 (inactive)	-1.02 (inactive)	-2.28 (inactive)
CATKSRKKREAGNASASA [FS-1493]	12.1 (active)	10.8 (active)	8.58 (active)
CALLFRSNRDAGNASASA [FS-822]	5.19 (active)	4.77 (active)	4.55 (active)
CAALWRVSAEAGNASASA [HC1201]	-1.28 (inactive)	-0.15 (inactive)	-1.16 (inactive)
CAFEECSQHLAGNASASA [HC1667]	1.36	0.54 (inactive)	-0.544 (inactive)
CAHNSRKKREAGNASASA [FS-1340]	11.8 (active)	13.6 (active)	9.48 (active)
CAFHYVTGMTAGNASASA [HC1210]	0.168 (inactive)	-0.792 (inactive)	-0.653 (inactive)
CAGFGAYMSKAGNASASA [HC792]	1.73	-1.14 (inactive)	1.32
CARKAKEEGTAGNASASA [FS-2957]	-0.545 (inactive)	1.07	-0.377 (inactive)
CARARRQLGTAGNASASA [FS-3184]	4.41 (active)	5.24 (active)	4.88 (active)
CARKARALGTAGNASASA [FS-2034]	7.98 (active)	9.85 (active)	7.74 (active)
CAEVNCHRPSAGNASASA [HC2361]	1.09	1.04	-0.207 (inactive)
CAPFDLLDFNAGNASASA [CS3]	-0.762 (inactive)	-0.626 (inactive)	-1.52 (inactive)
CAMREVPCHRAGNASASA [HC2426]	-1.33 (inactive)	-0.795 (inactive)	-0.936 (inactive)
CANQRRNKREAGNASASA [FS-279]	13.2 (active)	11.8 (active)	8.6 (active)
CAARARHRKNAGNASASA [FS-1512]	3.46	4.75 (active)	6.6 (active)
CAARARNKREAGNASASA [FS-217]	9.23 (active)	10.8 (active)	7.52 (active)
CARKKKHRKNAGNASASA [FS-2265]	0.00727 (inactive)	-0.00103 (inactive)	-1.45 (inactive)
CAARAQAPPPAGNASASA [HC958]	-1.14 (inactive)	-1.1 (inactive)	-1.17 (inactive)
CAARAAWETAAGNASASA [HC1567]	1.07	0.154 (inactive)	-0.51 (inactive)
